Source: PubChem BioAssay
HCV inhibitor = HCV inhibition. Potency, µM (titrated, usually from 41.8 µM), without a hit: at the top dose activity change, negative = inhibition, usual class: inhibitors. 340,000 compounds, 3.4% hits. Huh7.5.1 HCVcc-Cre infection, luciferase reporter, 44 h; also: potency is read from the fitted curve at half-maximal effect
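Compounds are dispensed onto cells plated 4 h earlier at 1,000 per well, with HCVcc-Cre virus (about 0.5 moi) added next. Following 44 h of culture, luminescent signal is measured for 15 sec after 15 min with substrate at room temperature.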
Pf growth 48h = P. falciparum growth inhibition at 48 hours (one generation). Potency, µM (titrated, usually from 28.7 µM), for inactives: at the highest dose activity change, negative = inhibition, usual class: inhibitors. 310,000 compounds, 5.9% hits. AID 504832. P. falciparum luciferase growth in erythrocytes, 48 h; also: potency is read from the fitted curve at half-maximal effect
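Here the parasites carry a stable luciferase gene and grow inside erythrocytes in Albumax-based RPMI medium with compound for one erythrocytic cycle. Activity is scored as loss of luminescent signal.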
Pf growth 96h = P. falciparum growth inhibition at 96 hour, primary screen for plastid delayed-death inhibitors; P. falciparum luciferase reporter growth, 96 h; 320,000 compounds, 6.9% hits; Potency, µM (top dose mostly 28.7 µM), inactives show top-dose activity change, negative = inhibition, most hits filed as inhibitors; AID 504834; also: potency is read from the fitted curve at half-maximal effect
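Compounds incubated with erythrocytes infected by luciferase-expressing P. falciparum (2% hematocrit, 0.05% parasitemia final) for 96 hours, 37 C in 5% CO2. Growth inhibition scored as decreased luciferase luminescence.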
HCMV inh = human cytomegalovirus inhibition | HFF cells, HCMV-luciferase reporter, 72 h; active compounds read low | activity change, negative = inhibition, % at 57.5 µM | 410,000 compounds, 4.5% hits | AID 1259415; in the data active = activity change below about -60%; inconclusive = no clear call, values can overlap the other calls; inactive = above about -39%
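Inhibition of viral replication was scored as loss of reporter luminescence in HFFs infected with HCMV-luciferase (MOI 1 PFU/cell) for 72 h; compounds tested at 2 doses, normalized to buffer and Salinomycin controls.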
* hit, by the source's call; u = inconclusive; x = not tested or not shown; [ ] = dose if it differs, or a comment. An excerpt weighted towards active compounds, which were near 13% of everything screened. Unless noted, calls follow the shape of the dose curve; as a rule, active = well fitted inhibition curve with a large enough effect; inconclusive = small, poorly fitted or top-dose-only effect, or another doubt; inactive = no such curve, though single readings can be large or run the other way. % is scaled to controls: 0 for no effect and ±100 for the full control effect.

SMILES | HCV inhibitor | Pf growth 48h | Pf growth 96h | HCMV inh
COC(=O)C1=C(C)N(C)C(C)=C(C(=O)OC)C1c1ccc(Cl)cc1 | -5.2% | u | 10.4µM* | 57.1
CCOC(=O)CSc1nc2sc3c(c2c(=O)n1-c1ccccc1)CCN(C)C3 | u | 4.65µM* | -26.3% | -29.5
CCN(CC)Cc1c[nH]c2c(C(=O)OC)cccc12 | -12.8% | -0.3% | 2.62µM* | -12.7
CCOC(=O)N1CCN(Cc2nc3c(c(=O)[nH]c(=O)n3C)n2Cc2cc(C)ccc2C)CC1 | 3.3% | 13.1µM* | -5.4% | x
Cc1cc([N+](=O)[O-])ccc1NC(c1nnc(-c2ccccc2)o1)c1ccccc1F (stereo unspecified) | x | x | x | 36.5
Cc1ccc(-c2nc3sc(CCNC(=O)c4ccc(C)c(C)c4)c(C)n3n2)cc1 | x | x | x | 19.4
CCCn1c(CN2CCN(C(=O)OCC)CC2)nc2c1c(=O)n(C)c(=O)n2C | -26.9% | 52.2% | 4.5% | -5.4
CCOC(=O)c1ccc(NC(=O)CC2C(=O)N(c3cccc(OC)c3)C(=O)N2Cc2cccnc2)cc1 (stereo unspecified) | x | x | x | -24.6
CCN(CC)C(=O)CC(c1ccc(OC)cc1)c1c(O)cc(OC)cc1OC (stereo unspecified) | 4.2%[8.37 µM] | u | -14.6% | -3.0
Cc1cccc(NC(=O)c2cc(-c3c(C)cc(C)cc3O)n[nH]2)c1 | -16.5% | 0.0% | 14.7µM* | -20.5
O=C(Cc1ccccc1F)N1CCN(CC(=O)N2CCCC2)CC1 | 1.8% | x | x | 80.0
CC(=O)c1cc(-c2ccc(F)cc2)n(CCC(=O)Nc2nc3c(C)cccc3s2)c1C | x | x | x | 0.0
Cc1ccc(Cl)cc1N1CCN(C(=O)c2cnn(-c3ccc(Cl)cc3)c2C2CCNCC2)CC1 | x | x | x | -101.3*
CCn1cc(C=C2C(=O)NC(=O)NC2=O)c2ccccc21 | u | -7.3% | 11.2% | 16.6
O=[N+]([O-])c1ccc(NS(=O)(=O)c2ccc(Cl)c(Cl)c2)cc1 | x | x | x | -63.7*
COc1cccc(C2CC(=O)Nc3cc4c(cc32)OCCO4)c1OC(C)C (stereo unspecified) | -13.9% | u | 96.8% | -10.8
CCOc1cc(CNCCc2c[nH]c3ccccc23)cc(Cl)c1OCC | u | u | u | -62.8*
CC1CCc2c(sc3ncnc(N4CCOCC4)c23)C1 (stereo unspecified) | -25.7% | u | 115.6% | -65.4*
CC(=O)N1CCc2cc(S(=O)(=O)N3CCOCC3)ccc21 | 8.4% | x | u | -7.0
CC(NCC(O)COCCC12CC3CC(CC(C3)C1)C2)c1ccccc1 (stereo unspecified) | 7.94µM* | 5.22µM* | 30.1% | -98.4*
COc1ccc([C@@H]2[C@@H]3C(=O)N(C(C)(C)C)C(=O)[C@@H]3[C@]3(C)C(=O)N(c4cccc(Cl)c4)C(=O)N23)cc1 | 4.9% | u | -24.4% | -71.2*
COc1ccccc1NS(=O)(=O)c1cccc(NC(=O)c2[nH]c(C)c(C(C)=O)c2C)c1 | 12.6µM* | u | u | 0.0
COc1ccc2nc(N(Cc3cccnc3)C(=O)c3ccc(Cl)cc3)sc2c1 | x | x | x | 41.0
CSc1ncc(Cl)c(C(=O)Nc2ccc(S(=O)(=O)N3CCC(C)CC3)cc2)n1 | x | x | x | -76.5*
CCN(CC)c1ccc2cc(C(N)=O)c(=O)oc2c1 | -24.3% | 108.9% | 10.4µM* | 39.3
SMILES | HCV inhibitor | Pf growth 48h | Pf growth 96h | HCMV inh
COc1ccc(CC(=O)NCc2ccc3c(c2)CCN3C(=O)c2ccc(Cl)cc2)cc1OC | x | x | x | -67.0*
CCc1ccc(S(=O)(=O)c2nnn3c2nc(NCc2cccc(OC)c2)c2cc(Cl)ccc23)cc1 | x | x | x | -1.0
CCc1ccc(N2C=C(C(=O)OC)C(c3ccc(OC)cc3)C(C#N)=C2N)cc1 (stereo unspecified) | x | x | x | -76.6*
CCOC(=O)c1noc2ncnc(N(CCC(=O)OC)c3ccccc3)c12 | x | x | x | -9.8
O=[N+]([O-])c1ccc(S(=O)(=O)Nc2ccncc2)cc1 | -8.0% | 32.7% | 5.4% | -25.7
Cc1cc(C)nc(SCc2nnc(SCC(=O)N3CCOCC3)o2)n1 | 3.8% | 28.8% | 7.38µM* | 21.7
NC(=O)C[C@H](N)c1cn([C@@H](CC(N)=O)C(=O)N2CCNCC2)nn1 | 27.4% | -3.4% | 100.8% | -60.1*
COc1ccc(/C(C)=N/NC(=S)NCCc2ccccc2)cc1 | -11.8% | u | u | -114.1*
COC(=O)c1cc2occc2n1Cc1ccc(Cl)cc1 | 8.8% | x | 16.3% | -22.3
O=[N+]([O-])c1ccc(S(=O)(=O)N2CCN(Cc3c[nH]c4ccccc34)CC2)cc1 | 22.4µM* | 0.4% | x | 60.7
CCOC(=O)Nc1ccc(C)cc1NC(=O)OCC | -26.8% | -14.5% | u | 0.3
CCOc1cc2c(cc1OCC)-n1cccc1C(c1cc(C)c(OC)cc1C)NC2 (stereo unspecified) | u | 6.57µM* | 17.3% | -32.1
O=[N+]([O-])c1ccc(NC2CCN(Cc3ccccc3)CC2)c2ccncc12 | u | 1.65µM* | u | -31.5
CN(C)S(=O)(=O)c1ccc2c(c1)N(CC(=O)N1CCN(c3ccccc3F)CC1)CCS2 | x | x | x | -32.6
COCCCNC(=O)C1CCN(c2cc(C)nc3c(-c4ccc(Cl)cc4)c(C)nn23)CC1 | x | x | x | -2.5
CCOC(=O)C(NC(=O)C(Cc1ccc(N(CCCl)CCCl)cc1)NC(C)=O)C(C)C (stereo unspecified) | -13.7% | -18.2% | 3.6% | 54.3
O=C(CCSCCc1ccccn1)Nc1ccccc1C(F)(F)F | x | x | x | 7.1
CCCc1c(C)c2ccccc2[nH]c1=O | -7.1% | 4.9% | x | 65.9
CCn1cc(C=C2C(=O)N(C)C(=O)N(C)C2=O)c2ccccc21 | 14.1% | -29.7% | 0.117µM* | 32.7
Cc1ccc(Cl)cc1N(C)C(=O)c1cc2c(Cl)nc3ccccc3c2s1 | x | x | x | 13.0
Brc1c(CSc2nc3ccccc3s2)nc2ncccn12 | -5.6% | 3.4% | 3.29µM* | 37.8
CCOCCCNC(=O)c1cc(Sc2ccc(F)cc2)nc2ccccc12 | 4.7% | 17.3% | 13.1µM* | -62.0*
Cc1ccc(C)c(NC(=O)C(OC(=O)c2ccc(CO)cc2)c2ccccc2)c1 (stereo unspecified) | -17.0% | u | u | -18.3
COc1cccc(N2CCN(C(=O)C3CCN(S(=O)(=O)c4c(C)noc4C)CC3)CC2)c1 | x | x | x | 4.3
COc1ccccc1N1CCN(C(CNS(=O)(=O)c2cccs2)c2cccnc2)CC1 (stereo unspecified) | u | 10.4µM* | u | 17.6
CCn1cc(C(=O)NCCCN2CCCC(C)C2)c(=O)c2cc(S(=O)(=O)N(C)C3CCCCC3)ccc21 (stereo unspecified) | u | u | 11.7µM* | u
Cc1ccc2c(=O)c(C(=O)c3cccc(Cl)c3)cn(CC(=O)NCc3ccc(F)cc3)c2n1 | x | x | x | 4.3
